Measurements: the supplement of paper PMC10477191
± gives the standard deviation of the averaged measurements.

Test system: Drosophila virilis antennal basiconic sensillum AB10
Test: odor-evoked OSN spike response (post minus pre-stimulus); higher = stronger neuronal excitation
Conditions: odor dilution: 10^-4
Protocol: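 Single sensillum recordings from antennal basiconic sensilla of D. virilis. A 500 ms pulse of odorant (10^-4 in mineral oil or DMSO) was delivered; the response is the change in spike frequency between the 1 s pre- and post-stimulus windows (spikes/s).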

SMILES	odor-evoked OSN spike response
CCOC(=O)CC(C)O (stereo not drawn) [Ethyl-3-hydroxybutyrate]	99.4 ± 35 spikes/s
CC(=O)OC/C=C(\C)CCC=C(C)C [geranyl acetate]	134 ± 24 spikes/s
CC(=O)C(C)O (stereo not drawn) [acetoin]	143 ± 43 spikes/s
